# Data published in the supplement of paper PMC4466140.
# Legend:
# Test in all cases: SPOT peptide array binding signal intensity (averaged, normalized) (arbitrary units (background-subtracted, floor 0; scale differs between SH3 domains)); higher = stronger binding of the SH3 domain to the peptide
# CaNbp2 = target: CaNbp2
# Summary of the method: (§1)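 Peptides were synthetic 15-mers on cellulose membranes, with every cysteine replaced by serine. They were incubated overnight at 4°C with GST-SH3 domains from four yeast species at 10 μg/ml in TBS-based blocking buffer. Binding signal, the replicate-averaged normalized and background-subtracted spot intensity, is in arbitrary units that differ between domains.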
# CaRvs167 = target: CaRvs167
# Summary of the method: as §1
# CaRvs167-3 = target: CaRvs167-3
# Summary of the method: as §1
# CaSho1 = target: CaSho1
# Summary of the method: as §1
# CaSla1-D1-D2 = target: CaSla1-D1-D2
# Summary of the method: as §1
# CaSla1-D3 = target: CaSla1-D3
# Summary of the method: as §1
# ScAbp1 = target: ScAbp1
# Summary of the method: as §1
# ScBbc1 = target: ScBbc1
# Summary of the method: as §1
# ScBem1-D1 = target: ScBem1-D1
# Summary of the method: as §1
# ScBzz1-D1 = target: ScBzz1-D1
# Summary of the method: as §1
# ScBzz1-D2 = target: ScBzz1-D2
# Summary of the method: as §1
# ScCyk3 = target: ScCyk3
# Summary of the method: as §1
# ScFus1 = target: ScFus1
# Summary of the method: as §1
# ScHof1 = target: ScHof1
# Summary of the method: as §1
# ScHse1 = target: ScHse1
# Summary of the method: as §1
# ScLsb1 = target: ScLsb1
# Summary of the method: as §1
# ScLsb2 = target: ScLsb2
# Summary of the method: as §1
# ScLsb3 = target: ScLsb3
# Summary of the method: as §1
# ScLsb4 = target: ScLsb4
# Summary of the method: as §1
# ScMyo3 = target: ScMyo3
# Summary of the method: as §1
# ScMyo5 = target: ScMyo5
# Summary of the method: as §1
# ScNbp2 = target: ScNbp2
# Summary of the method: as §1
# ScPex13 = target: ScPex13
# Summary of the method: as §1
# ScRvs167 = target: ScRvs167
# Summary of the method: as §1
# ScSho1 = target: ScSho1
# Summary of the method: as §1
# ScSla1-D1-D2 = target: ScSla1-D1-D2
# Summary of the method: as §1
# ScSla1-D3 = target: ScSla1-D3
# Summary of the method: as §1
# SpAbp1-D1 = target: SpAbp1-D1
# Summary of the method: as §1
# SpBbc1 = target: SpBbc1
# Summary of the method: as §1
# SpBzz1-D1 = target: SpBzz1-D1
# Summary of the method: as §1
# SpBzz1-D2 = target: SpBzz1-D2
# Summary of the method: as §1
# SpCyk3 = target: SpCyk3
# Summary of the method: as §1
# SpHof1 = target: SpHof1
# Summary of the method: as §1
# SpHof1-2 = target: SpHof1-2
# Summary of the method: as §1
# SpHof1-3 = target: SpHof1-3
# Summary of the method: as §1
# SpHse1 = target: SpHse1
# Summary of the method: as §1
# SpLsb1 = target: SpLsb1
# Summary of the method: as §1
# SpLsb4 = target: SpLsb4
# Summary of the method: as §1
# SpMyo1 = target: SpMyo1
# Summary of the method: as §1
# SpNbp2 = target: SpNbp2
# Summary of the method: as §1
# SpPex13 = target: SpPex13
# Summary of the method: as §1
# SpRvs167 = target: SpRvs167
# Summary of the method: as §1
# SpSla1-D1-D2 = target: SpSla1-D1-D2
# Summary of the method: as §1
# SpSla1-D3 = target: SpSla1-D3
# Summary of the method: as §1
# AgAbp1 = target: AgAbp1
# Summary of the method: as §1
# AgBbc1 = target: AgBbc1
# Summary of the method: as §1
# AgBem1-D1 = target: AgBem1-D1
# Summary of the method: as §1
# AgBzz1-D1 = target: AgBzz1-D1
# Summary of the method: as §1
# AgBzz1-D2 = target: AgBzz1-D2
# Summary of the method: as §1
# AgCyk3 = target: AgCyk3
# Summary of the method: as §1
# AgFus1 = target: AgFus1
# Summary of the method: as §1
# AgHof1 = target: AgHof1
# Summary of the method: as §1
# AgHse1 = target: AgHse1
# Summary of the method: as §1
# AgLsb1 = target: AgLsb1
# Summary of the method: as §1
# AgLsb4 = target: AgLsb4
# Summary of the method: as §1
# AgMyo5 = target: AgMyo5
# Summary of the method: as §1
# AgNbp2 = target: AgNbp2
# Summary of the method: as §1
# AgRvs167 = target: AgRvs167
# Summary of the method: as §1
# AgSho1 = target: AgSho1
# Summary of the method: as §1
# AgSla1-D1-D2 = target: AgSla1-D1-D2
# Summary of the method: as §1
# AgSla1-D3 = target: AgSla1-D3
# Summary of the method: as §1
# CaAbp1-D1 = target: CaAbp1-D1
# Summary of the method: as §1
# CaAbp1-D2 = target: CaAbp1-D2
# Summary of the method: as §1
# CaBbc1 = target: CaBbc1
# Summary of the method: as §1
# CaBem1-D1 = target: CaBem1-D1
# Summary of the method: as §1
# CaBzz1-D1 = target: CaBzz1-D1
# Summary of the method: as §1
# CaBzz1-D2 = target: CaBzz1-D2
# Summary of the method: as §1
# CaCyk3 = target: CaCyk3
# Summary of the method: as §1
# CaFus1 = target: CaFus1
# Summary of the method: as §1
# CaHof1 = target: CaHof1
# Summary of the method: as §1
# CaHse1 = target: CaHse1
# Summary of the method: as §1
# CaLsb1 = target: CaLsb1
# Summary of the method: as §1
# CaLsb4 = target: CaLsb4
# Summary of the method: as §1
# CaMyo5 = target: CaMyo5
# Summary of the method: as §1
binder,measurement,setting,value
PKRRAPPPVPKKPSS,SPOT peptide array binding signal intensity,CaNbp2,3070
same,SPOT peptide array binding signal intensity,CaRvs167,104
same,SPOT peptide array binding signal intensity,CaRvs167-3,7.5
same,SPOT peptide array binding signal intensity,CaSho1,93
same,SPOT peptide array binding signal intensity,CaSla1-D1-D2,3270
same,SPOT peptide array binding signal intensity,CaSla1-D3,1040
same,SPOT peptide array binding signal intensity,ScAbp1,3020
same,SPOT peptide array binding signal intensity,ScBbc1,651
same,SPOT peptide array binding signal intensity,ScBem1-D1,40
same,SPOT peptide array binding signal intensity,ScBzz1-D1,2560
same,SPOT peptide array binding signal intensity,ScBzz1-D2,83.5
same,SPOT peptide array binding signal intensity,ScCyk3,6
same,SPOT peptide array binding signal intensity,ScFus1,14
same,SPOT peptide array binding signal intensity,ScHof1,≤ 0
same,SPOT peptide array binding signal intensity,ScHse1,326
same,SPOT peptide array binding signal intensity,ScLsb1,488
same,SPOT peptide array binding signal intensity,ScLsb2,800
same,SPOT peptide array binding signal intensity,ScLsb3,4240
same,SPOT peptide array binding signal intensity,ScLsb4,78.5
same,SPOT peptide array binding signal intensity,ScMyo3,865
same,SPOT peptide array binding signal intensity,ScMyo5,436
same,SPOT peptide array binding signal intensity,ScNbp2,5110
same,SPOT peptide array binding signal intensity,ScPex13,560
same,SPOT peptide array binding signal intensity,ScRvs167,1250
same,SPOT peptide array binding signal intensity,ScSho1,1580
same,SPOT peptide array binding signal intensity,ScSla1-D1-D2,3720
same,SPOT peptide array binding signal intensity,ScSla1-D3,1510
same,SPOT peptide array binding signal intensity,SpAbp1-D1,1910
same,SPOT peptide array binding signal intensity,SpBbc1,144
same,SPOT peptide array binding signal intensity,SpBzz1-D1,2040
same,SPOT peptide array binding signal intensity,SpBzz1-D2,863
same,SPOT peptide array binding signal intensity,SpCyk3,2.5
same,SPOT peptide array binding signal intensity,SpHof1,165
same,SPOT peptide array binding signal intensity,SpHof1-2,21
same,SPOT peptide array binding signal intensity,SpHof1-3,290
same,SPOT peptide array binding signal intensity,SpHse1,143
same,SPOT peptide array binding signal intensity,SpLsb1,1820
same,SPOT peptide array binding signal intensity,SpLsb4,1020
same,SPOT peptide array binding signal intensity,SpMyo1,584
same,SPOT peptide array binding signal intensity,SpNbp2,38.5
same,SPOT peptide array binding signal intensity,SpPex13,11
same,SPOT peptide array binding signal intensity,SpRvs167,803
same,SPOT peptide array binding signal intensity,SpSla1-D1-D2,1990
same,SPOT peptide array binding signal intensity,SpSla1-D3,≤ 0
RKRAPTPPAPSRSEK,SPOT peptide array binding signal intensity,AgAbp1,639
same,SPOT peptide array binding signal intensity,AgBbc1,146
same,SPOT peptide array binding signal intensity,AgBem1-D1,112
same,SPOT peptide array binding signal intensity,AgBzz1-D1,128
same,SPOT peptide array binding signal intensity,AgBzz1-D2,98
same,SPOT peptide array binding signal intensity,AgCyk3,2
same,SPOT peptide array binding signal intensity,AgFus1,≤ 0
same,SPOT peptide array binding signal intensity,AgHof1,25
same,SPOT peptide array binding signal intensity,AgHse1,171
same,SPOT peptide array binding signal intensity,AgLsb1,253
same,SPOT peptide array binding signal intensity,AgLsb4,35.5
same,SPOT peptide array binding signal intensity,AgMyo5,0.5
same,SPOT peptide array binding signal intensity,AgNbp2,1300
same,SPOT peptide array binding signal intensity,AgRvs167,4.33
same,SPOT peptide array binding signal intensity,AgSho1,5
same,SPOT peptide array binding signal intensity,AgSla1-D1-D2,167
same,SPOT peptide array binding signal intensity,AgSla1-D3,21.8
same,SPOT peptide array binding signal intensity,CaAbp1-D1,3830
same,SPOT peptide array binding signal intensity,CaAbp1-D2,3240
same,SPOT peptide array binding signal intensity,CaBbc1,426
same,SPOT peptide array binding signal intensity,CaBem1-D1,306
same,SPOT peptide array binding signal intensity,CaBzz1-D1,2860
same,SPOT peptide array binding signal intensity,CaBzz1-D2,3180
same,SPOT peptide array binding signal intensity,CaCyk3,12
same,SPOT peptide array binding signal intensity,CaFus1,106
same,SPOT peptide array binding signal intensity,CaHof1,0.25
same,SPOT peptide array binding signal intensity,CaHse1,3.25
same,SPOT peptide array binding signal intensity,CaLsb1,5.5
same,SPOT peptide array binding signal intensity,CaLsb4,249
same,SPOT peptide array binding signal intensity,CaMyo5,3.5
same,SPOT peptide array binding signal intensity,CaNbp2,797
same,SPOT peptide array binding signal intensity,CaRvs167,27.8
same,SPOT peptide array binding signal intensity,CaRvs167-3,20.2
same,SPOT peptide array binding signal intensity,CaSho1,4
same,SPOT peptide array binding signal intensity,CaSla1-D1-D2,1150
same,SPOT peptide array binding signal intensity,CaSla1-D3,≤ 0
same,SPOT peptide array binding signal intensity,ScAbp1,187
same,SPOT peptide array binding signal intensity,ScBbc1,114
same,SPOT peptide array binding signal intensity,ScBem1-D1,21.5
same,SPOT peptide array binding signal intensity,ScBzz1-D1,128
same,SPOT peptide array binding signal intensity,ScBzz1-D2,26
same,SPOT peptide array binding signal intensity,ScCyk3,9.5
same,SPOT peptide array binding signal intensity,ScFus1,≤ 0
same,SPOT peptide array binding signal intensity,ScHof1,0.75
same,SPOT peptide array binding signal intensity,ScHse1,762
same,SPOT peptide array binding signal intensity,ScLsb1,89.5
same,SPOT peptide array binding signal intensity,ScLsb2,6
same,SPOT peptide array binding signal intensity,ScLsb3,1010
same,SPOT peptide array binding signal intensity,ScLsb4,31.5
same,SPOT peptide array binding signal intensity,ScMyo3,5
same,SPOT peptide array binding signal intensity,ScMyo5,1.5
same,SPOT peptide array binding signal intensity,ScNbp2,2100
same,SPOT peptide array binding signal intensity,ScPex13,30.5
same,SPOT peptide array binding signal intensity,ScRvs167,544
same,SPOT peptide array binding signal intensity,ScSho1,172
same,SPOT peptide array binding signal intensity,ScSla1-D1-D2,1970
same,SPOT peptide array binding signal intensity,ScSla1-D3,46.5
same,SPOT peptide array binding signal intensity,SpAbp1-D1,1150
same,SPOT peptide array binding signal intensity,SpBbc1,≤ 0
same,SPOT peptide array binding signal intensity,SpBzz1-D1,428
same,SPOT peptide array binding signal intensity,SpBzz1-D2,157
same,SPOT peptide array binding signal intensity,SpCyk3,≤ 0
same,SPOT peptide array binding signal intensity,SpHof1,140
same,SPOT peptide array binding signal intensity,SpHof1-2,5.75
same,SPOT peptide array binding signal intensity,SpHof1-3,486
same,SPOT peptide array binding signal intensity,SpHse1,123
same,SPOT peptide array binding signal intensity,SpLsb1,39.2
same,SPOT peptide array binding signal intensity,SpLsb4,1110
same,SPOT peptide array binding signal intensity,SpMyo1,4.5
same,SPOT peptide array binding signal intensity,SpNbp2,67.5
same,SPOT peptide array binding signal intensity,SpPex13,≤ 0
same,SPOT peptide array binding signal intensity,SpRvs167,450
same,SPOT peptide array binding signal intensity,SpSla1-D1-D2,199
same,SPOT peptide array binding signal intensity,SpSla1-D3,≤ 0
